Measured values: PubChem BioAssay AID1865 (National Center for Advancing Translational Sciences (NCATS), 2009)
About 540 (0.19%) of roughly 280,000 compounds were called active. Not shown: some 2% with an inconclusive outcome. Shown is part of a subset that was picked to be rich in actives. Unmarked numbers belong to inactive results. Calls come from the whole dose curve; as a rule, active = well fitted activation curve with a large enough effect; inconclusive = small, poorly fitted or top-dose-only effect; inactive = flat fitted curve, though single readings scatter.

Assay: Quantitative High-Throughput Screen for Regulators of Epigenetic Control; note: nearly all actives have a fitted effect of over 60% in size; for GFP activation: % of control where 0% means no effect
Details: murine LDR cells, GFP reporter derepression, 30 h; series mostly up to 53.9 µM; GFP activation: at the top concentration
Procedure, shortened: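 GFP-positive cell count by laser-scanning cytometry (objects 20–120 um) after 30 h, 37 C compound exposure of murine LDR cells; reporter is CMV-GFP integrated at a silenced locus, inducible by HDAC or DNMT inhibitors.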
Potency is the fitted concentration of half-maximal effect.

Going from `Fc1ccc(-n2ncc3c(Nc4ccc(Oc5ccccc5)cc4)ncnc32)cc1` to `Fc1ccc(Nc2nc(SCc3ccccc3Cl)nc3ccccc23)cc1`, the “GFP activation” value falls from 2.05% to 0%.

Compared with `COc1ccccc1CN1CCC(CNC(=O)c2cnn(-c3ccccc3Cl)c2C2CCN(C(=O)OC(C)(C)C)CC2)CC1`, `COc1ccccc1-c1nnc(C2CCN(C(=O)c3ccc(Cl)cc3)CC2)o1` is higher in “GFP activation” value: -1.27% for the first, 1.22% for the second.

Going from `CCOc1ccccc1C(=O)Nc1ccc2c(c1)N(C)C(=O)c1ccccc1S2` to `CCOc1ccc(NC(=O)c2cc3c(=O)n(Cc4cccs4)ccc3nc2C)cc1`, the “GFP activation” value falls from 9.09% to 0%.

Going from `CCOC(=O)c1c(C)[nH]c(CCC(=O)Nc2ccc(OC)c(OC)c2)c1C` to `COc1cc(NC(=O)Cn2nc(-c3ccc(C)c(C)c3)ccc2=O)cc(OC)c1`, the “GFP activation” value rises from -1.54% to 0%.

Compared with `O=S(=O)(c1ccc2nc(NCc3ccccc3Cl)ccc2c1)N1CCCCC1`, `CC(C)(C)c1ccc(S(=O)(=O)N2CCN(C(=O)c3cc(-c4ccc(Br)cc4)n[nH]3)CC2)cc1` is higher in “GFP activation” value: -1.46% for the first, 0% for the second.

Compared with `COc1cc(CN(C(=O)c2ccccc2Br)c2ccccn2)cc(OC)c1OC`, `COc1ccc(NC(=O)c2ccc3nc(CCc4ccccc4)oc3c2)c(OC)c1` is higher in “GFP activation” value: 0.833% for the first, 1.69% for the second.

Going from `CC(C)(C)c1ccc(OCC(=O)N2CCC(c3nc4ccccc4s3)CC2)cc1` to `CC(C)(C)c1ccc(C(=O)Nc2ccc3c(c2)CCCN3C(=O)c2cccs2)cc1`, the “GFP activation” value falls from 0% to -1.49%.

First: Cc1ccc(-n2c3nc(=O)[nH]c(=O)c-3cc3c(Cl)cccc32)cc1
Second: COc1cccc(C(=O)NC2(C(F)(F)F)C(=O)Nc3c2c(=O)[nH]c(=O)n3-c2ccc(C)cc2)c1 (stereo not drawn)
The “GFP activation” value of the first is higher: 0.833% for the first, 0% for the second.

Compared with `Cc1c(-c2nsc(NC(=O)c3cccc(Cl)c3)n2)nnn1-c1ccccc1C(F)(F)F`, `COc1ccc(-n2nnc(-c3nsc(NC(=O)c4ccc(C)c(C)c4)n3)c2C)cc1Cl` is lower in “GFP activation” value: -3.14% for the first, -3.18% for the second.

First: CSc1ccc(C2c3c(oc4ccccc4c3=O)C(=O)N2CCCN2CCOCC2)cc1 (stereo not drawn)
Second: O=C(Cn1nc(Cc2cccnc2)c2ccccc2c1=O)N1CCN(c2ccccc2F)CC1
The “GFP activation” value of the first is higher: -0.962% for the first, -5.16% for the second.

Compared with `CCC(C(=O)Nc1cccc(Cl)c1C)n1nc(-c2ccc(C)cc2)ccc1=O` (stereo not drawn), `CCc1ccc(NC(=O)c2nn(-c3ccc(C)cc3)c(=O)n(C)c2=O)cc1` is higher in “GFP activation” value: -5.49% for the first, 8.47% for the second.

Going from `CCOC(=O)CNC(=O)c1cc2c(=O)n3cccc(C)c3nc2s1` to `CCOC(=O)CC1C(=O)NCCN1C(=O)COc1ccc(Br)cc1C` (stereo not drawn), the “GFP activation” value falls from -0.885% to -3.32%.

Compared with `Cc1ccc(SCC(=O)Nc2ccc3oc(-c4ccccc4F)nc3c2)cc1`, `Cc1ccc(S(=O)(=O)c2nc(-c3ccco3)oc2SCC(=O)Nc2ccc(F)cc2)cc1` is lower in “GFP activation” value: 16.1% for the first, 11.1% for the second.

Going from `Cc1c(Cl)cccc1NC(=O)Cn1cc(C(=O)c2cccs2)c2ccccc21` to `Cc1c(Cl)cccc1NC(=O)N1CCN(C(=O)c2nsc3ccccc23)CC1`, the “GFP activation” value rises from 2.88% to 5.4%.

Compared with `COc1cccc(C(=O)Nc2ccc(-c3cc(C(F)(F)F)nn3-c3ccccc3)cc2)c1`, `Cc1cc(C(=O)Nc2cccc(C(F)(F)F)c2)c2c(C)nn(-c3cccc(F)c3)c2n1` is lower in “GFP activation” value: 1.08% for the first, -1.27% for the second.

First: CCS(=O)(=O)c1ncc(N(Cc2ccc(F)cc2)Cc2ccco2)c(C(=O)Nc2cc(C)ccc2C)n1
Second: Cc1ccc(S(=O)(=O)N(CC(=O)Nc2ccc(Cl)cc2Cl)c2ccccc2C)cc1
The “GFP activation” value of the first is lower: -2.39% for the first, 1.91% for the second.

Compared with `CC(C)CCN(C(=O)Nc1ccc(Cl)c(Cl)c1)C(C)c1cccs1` (stereo not drawn), `CC(=O)Nc1ccc(/C=N/NC(=O)c2cccs2)cc1` is higher in “GFP activation” value: -0.998% for the first, 1.14% for the second.

Going from `CCc1cc2c(cc(C(=O)OC)n2Cc2nc(-c3ccc(C)cc3)oc2C)s1` to `CC(=O)c1ccc(NC(=O)CCc2nc(-c3ccc(C)cc3)no2)cc1`, the “GFP activation” value falls from 2.7% to -1.54%.

Going from `CCC(Sc1nc2n[nH]c(C)c2c(=N)n1-c1ccccc1Cl)C(=O)N(CC)CC` (stereo not drawn) to `Cc1nn(C(C)C(=O)NCCc2ccccc2)c(=O)c2c1sc1ccccc12` (stereo not drawn), the “GFP activation” value rises from 0% to 13.4%.

Compared with `CC1=C(C(=O)N2CCN(c3cccc(C(F)(F)F)c3)CC2)C2(CCCCC2)OC1=O`, `Cc1ccccc1C(=O)Nc1sc2c(c1C(=O)N1CCC(C)CC1)CCCC2` is higher in “GFP activation” value: 0% for the first, 4.81% for the second.

First: COc1ccc(OCCCn2c(C)nc3cc(C)c(C)cc32)cc1
Second: COc1ccc(-c2onc(C)c2C)cc1S(=O)(=O)NCCc1ccccc1
The “GFP activation” value of the first is higher: -0.78% for the first, -4.71% for the second.

First: C/[N+]([O-])=C\c1ccc([N+](=O)[O-])o1
Second: CCCC(=O)Nc1nnc(-c2ccccc2)o1
The “GFP activation” value of the first is lower: 0.0128% for the first, 1.08% for the second.

Going from `Cn1cc(/C=C/c2nc3ccccc3c(=O)n2-c2cccc([N+](=O)[O-])c2)c2ccccc21` to `CS(=O)(=O)c1sc2nc(-c3ccccc3)cc(-c3ccccc3)c2c1N`, the “GFP activation” value rises from 0.971% to 1.45%.

Going from `Cc1ccc(NC(=O)c2ccc(CN3CC(=O)N4CCCCC4C3=O)cc2)c(Cl)c1` (stereo not drawn) to `COc1cc2[nH]c(=O)n(Cc3ccc(C(=O)NCc4ccc(C)cc4)cc3)c(=O)c2cc1OC`, the “GFP activation” value rises from -1.23% to 6.33%.

Compared with `CCCN(CCC)C(=O)Cn1c(=O)n(-c2ccc(Cl)cc2)c(=O)c2c3c(sc21)CCCCC3`, `COc1ccc(C(=O)Nc2cccc(C(=O)OCc3cc(=O)n4c5c(sc4n3)CCCC5)c2)cc1` is higher in “GFP activation” value: -0.0516% for the first, 3.53% for the second.

Going from `O=C(NCc1ccc2c(c1)CCN2C(=O)c1ccccc1)c1ccccc1` to `O=C(Nc1ccc2nc(SCC(=O)N3CCCc4ccccc43)sc2c1)c1ccc(F)cc1`, the “GFP activation” value falls from -0.465% to -3.23%.

Going from `O=C(COc1ccc(Cl)cc1)N(Cc1ccco1)Cc1ccco1` to `CN1CCN(c2oc(-c3ccc(COc4ccc(Cl)cc4)o3)nc2C#N)CC1`, the “GFP activation” value rises from -1.6% to 0%.

Compared with `CCNS(=O)(=O)c1ccc(NC(=O)CSc2nc(-c3ccco3)cc(C(F)(F)F)n2)cc1`, `O=C(CSc1ncc(S(=O)(=O)c2ccc(Br)cc2)c(=O)[nH]1)Nc1ccc2c(c1)OCCO2` is higher in “GFP activation” value: -0.962% for the first, 0% for the second.

Going from `Clc1cccc(N=C2NN=C(c3ccc4c(c3)OCCO4)CS2)c1` to `Cc1ccc2nc(-c3ccncc3)cc(C(=O)Nc3ccc4c(c3)OCCO4)c2c1`, the “GFP activation” value rises from -7.25% to 2.23%.

First: O=C1NCC(=O)N(Cc2ccccc2)/C1=C/c1ccccc1
Second: CC1=NN(Cc2ccccc2)C(=O)/C1=C/c1ccc(N(C)C)cc1
The “GFP activation” value of the first is higher: -0.292% for the first, -0.855% for the second.

Going from `CCN1/C(=C/C(=S)Nc2ccccc2)Sc2ccccc21` to `CCN1CCN(CCNC(=O)c2ccc(/C=C3/Sc4ccccc4N(Cc4cccc(C)c4)C3=O)cc2)CC1`, the “GFP activation” value rises from 0.971% to 4.88%.

Going from `COc1ccc(OC)c(NC(=O)C2CCCN(S(=O)(=O)c3ccc4c(c3)CCCC(=O)N4)C2)c1` (stereo not drawn) to `COc1ccc(CCNC(=O)c2cn(C)c3ccc(S(=O)(=O)N(C)C4CCCCC4)cc3c2=O)cc1OC`, the “GFP activation” value rises from 0.833% to 1.22%.

Going from `Cc1ccc2nc(/C(C#N)=C/c3ccccc3F)[nH]c2c1` to `Cc1ccc2nc(/C(C#N)=C\c3ccc(OC(=O)c4cccs4)cc3)[nH]c2c1`, the “GFP activation” value rises from -1.59% to 5.06%.

Compared with `NNC(=O)c1oc2nc(-c3ccccc3)cc(-c3ccco3)c2c1N`, `Cc1ccc(-c2cc(C(=O)N/N=C/C=C/c3ccco3)c3ccccc3n2)cc1C` is higher in “GFP activation” value: 0.0322% for the first, 2.16% for the second.

First: CC1Cc2cc(S(=O)(=O)CCC(=O)Nc3ccc(F)c(Cl)c3)ccc2N1C(=O)C1CC1 (stereo not drawn)
Second: Cc1ccc(CCNC(=O)Cn2c(-c3cccs3)cc3cc(F)ccc32)cc1
The “GFP activation” value of the first is higher: -0.364% for the first, -1.88% for the second.

First: Cc1nn(C)cc1N1C(=O)c2cccc3c(N)ccc(c23)C1=O
Second: CCN1C(=O)c2cccc3c(N)ccc1c23
The “GFP activation” value of the first is higher: 2.11% for the first, 0.901% for the second.

First: COc1ccc(Br)cc1/C=N/n1c(C)nnc1C
Second: CCN1CCN(c2ncnc3c2cnn3-c2ccc(C)c(C)c2)CC1
The “GFP activation” value of the first is higher: 4.97% for the first, 0% for the second.

Compared with `CC(=O)Nc1cccc(Oc2cc(C#N)c(C#N)cc2N2CCOCC2)c1`, `Cc1ccc(C)c(N2CCN(C(=O)Cn3nc(C)c4sc5ccccc5c4c3=O)CC2)c1` is lower in “GFP activation” value: -1.01% for the first, -2.4% for the second.

First: Cc1noc2ncnc(NCc3ccccc3Cl)c12
Second: O=C(/C=C/c1ccccc1)Nc1cc(-c2nc3cc(Cl)ccc3o2)ccc1Cl
The “GFP activation” value of the first is lower: 0% for the first, 1.08% for the second.

Going from `CCc1ccc(C2CC(=O)c3c([nH]c(C(=O)OCc4ccc(C)cc4)c3C)C2)cc1` (stereo not drawn) to `COc1ccc(CNc2nc(-c3ccc(Cl)cc3)nn2S(=O)(=O)c2ccc(C)cc2)cc1`, the “GFP activation” value rises from 0.291% to 2.76%.

Going from `Cc1cc(C)cc(NS(=O)(=O)c2ccc(-c3cc(C)no3)s2)c1` to `Cc1cccc(NC(=O)CSc2nnc(CNC(=O)c3cccc(C)c3)n2-c2ccccc2)c1`, the “GFP activation” value rises from -0.833% to 0%.

First: O=C(Nc1ccncc1)c1cc(-c2ccccn2)nc2ccc(Br)cc12
Second: OCc1cnc(SCc2ccc(F)cc2)n1Cc1ccc(F)cc1
The “GFP activation” value of the first is higher: 1.14% for the first, 0.584% for the second.

With `CCCCCCc1ccc(O)cc1O` the “GFP activation” value was 13.1%.

In the case of `CCOC(=O)CC1C(=O)NCCN1c1nc2c(C)cccn2c(=O)c1/C=C1\SC(=S)N(C(C)CC)C1=O` (stereo not drawn), the Potency is reported as 7.08 µM (active).
With `CCn1c(/C=C/c2ccc([N+](=O)[O-])o2)nc2ccccc2c1=O` the Potency was 3.55 µM (active).
For `CN(C)c1nc(=Nc2cccc(Cl)c2)ss1`, the Potency was 1.12 µM (active).
In the case of `CN(C)c1ccc(/C=C2\NC(=S)N(Cc3ccccc3)C2=O)cc1`, the Potency is reported as 7.08 µM (active).
In the case of `CCN1/C(=C\c2ccc3ccccc3[n+]2CC)Sc2cc(C)ccc21`, the Potency is reported as 0.562 µM (active).
For `CCN1/C(=C/c2ccc3ccc(C)cc3[n+]2CC)Sc2ccccc21`, the Potency was 1.12 µM (active).
With `Cc1ccc2nc(/C(C#N)=C/c3ccc(-c4ccc(C(=O)OC(C)C)cc4)o3)[nH]c2c1` the Potency was 1.41 µM (active).
In the case of `CNC(=S)NNC(=O)c1oc2nc(-c3ccccc3)cc(-c3ccco3)c2c1N`, the Potency is reported as 15.8 µM (active).
For `O=C(N/N=C/C=C/c1ccco1)c1cccs1`, the Potency was 17.8 µM (active).
In the case of `Nc1ccc2c3c(cccc13)C(=O)NC2=O`, the Potency is reported as 17.8 µM (active).
In the case of `COc1cc(N2CCCC2)c(OC)cc1/C=C(/C#N)c1cccc(Br)c1`, the Potency is reported as 3.55 µM (active).
In the case of `Cc1ccc2nc(-c3ccccn3)cc(C(=O)Nc3ccc4c(c3)OCO4)c2c1`, the Potency is reported as 15.8 µM (active).
In the case of `CCCCCCc1cc2cc(-c3nnc(-c4ccccc4)o3)c(=O)oc2cc1O`, the Potency is reported as 1.78 µM (active).
